Measured values: PubChem BioAssay (NCATS)
Results filed as inconclusive are left out. Activity calls are given as the source filed them. Unless noted, calls follow the shape of the dose curve; as a rule, active = well fitted curve in the direction sought with a large enough effect; inconclusive = small, poorly fitted or top-dose-only effect, or another doubt; inactive = no such curve, though single readings can be large; an effect the other way counts as inactive or inconclusive.

Experiments:
[1] = Cell Viability - BJ (AID 421; calls by dose curve;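 also: potency is read from the fitted curve at half-maximal effect; cells exposed to compound for 40 hours at 37 °C before readout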); conditions: BJ fibroblast viability, qHTS
Summary of the method: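 Luminescent ATP signal (CellTiter-Glo, 20 min at room temperature) served as the read-out of viable BJ cells after 40 hours of compound treatment. Responses were scaled between DMSO and 100 uM tamoxifen, and AC50 values were obtained by Hill modeling.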

[2] = Cell Viability - Jurkat (AID 426;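 active = dose-dependent loss of cell ATP signal giving a full or clear fitted curve, ranked by lower potency value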;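 also: potency is read from the fitted curve at half-maximal effect; cells exposed to compound for 40 hours at 37 °C before ATP read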); conditions: qHTS
Summary of the method: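 Cytotoxicity was scored as loss of cellular ATP, measured by luciferase-based luminescence, in Jurkat clone E6-1 cells after 40 h compound treatment; tamoxifen and doxorubicin served as positive controls.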

[3] = Cell Viability - Hek293 (AID 427;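 active = compounds whose dose-response curve shows a full or clear partial loss of cell viability, called from curve shape rather than a numeric limit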;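 also: potency is read from the fitted curve at half-maximal effect; cells exposed to compound for 40 hours at 37 °C before reading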); conditions: qHTS
Summary of the method: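 Luminescent ATP read-out (CellTiter-Glo, 20 min RT) after 40 hr compound exposure at 37 °C in complete medium. Signal normalized to DMSO (basal) and 100 uM tamoxifen (100% inhibition); concentration-response fitted with the standard Hill equation to give AC50.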

[4] = Cell Viability - SK-N-SH (AID 435; calls by dose curve; also: potency is read from the fitted curve at half-maximal effect); conditions: SK-N-SH neuroblastoma cell viability qHTS
Summary of the method: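 qHTS cytotoxicity: CellTiter-Glo ATP luminescence after 40 h compound exposure of human neuroblastoma SK-N-SH cells at 37 °C. AC50 derived by Hill-equation fitting, with DMSO as basal and 100 uM tamoxifen as full inhibition.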

[5] = target: Mitogen-activated protein kinase 10 (Mus musculus) (UniProt Q61831); assay: JNK3 AlphaScreen Assay (AID 530; active = well fitted curve in either direction with a large enough effect, not every such curve was filed as active;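 also: kinase came from lysate of stimulated human HepG2 cells; signal reports phosphorylation of biotinylated GST-cJun 1-79 at Ser73 with 10 µM ATP; % is scaled to controls: 0 for no effect and ±100 for the full control effect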)
Summary of the method: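 HepG2 lysate (IL-1b/TNFa pre-activated) + biotin-GST-cJun 1-79 + anti-pSer73 cJun; cpd titration, 15 min RT; ATP 10 uM start; Tris pH 7.6, MgCl2, DTT, vanadate; beads in EDTA buffer; AlphaScreen.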

[6] = Cell Viability - N2a (AID 540); conditions: N2a mouse neuroblastoma cell viability; activity change, negative = cytotoxicity: at 92.2 µM (top of the series);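 also: plate controls were DMSO alone for no effect and tamoxifen control for full effect; nearly all actives have a fitted effect of over 45% in size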
Summary of the method: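 In this qHTS cytotoxicity screen, ATP-dependent luciferase luminescence reports viable N2a cells after a 40 hr compound exposure in complete culture medium. Potencies are AC50 values from standard Hill equation fits.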

[7] = Cell Viability - NIH 3T3 (AID 541); conditions: NIH 3T3 cell viability, qHTS; activity change, negative = cytotoxicity: at 92.2 µM (top of the series);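 also: plate controls were DMSO alone for no effect and tamoxifen positive control for full effect; nearly all actives have a fitted effect of over 25% in size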
Summary of the method: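 In this cytotoxicity screen, acute toxicity is scored as an ATP drop measured by CellTiter-Glo in NIH 3T3 fibroblasts following a 40 hr, 37 °C incubation with compound.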

[8] = Cell Viability - HUV-EC-C (AID 542); also: % is scaled to controls: 0 for no effect and ±100 for the full control effect; nearly all actives have a fitted effect of over 35% in size
Summary of the method: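 Concentration-dependent ATP loss in HUV-EC-C cells is the measure. Exposure lasts 40 hr at 37 °C; luminescence follows CellTiter-Glo addition, and Hill fits give AC50.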

[9] = Cell Viability - H-4-II-E (AID 543); also: % is scaled to controls: 0 for no effect and ±100 for the full control effect; nearly all actives have a fitted effect of over 35% in size
Summary of the method: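 AC50 from Hill-modelled qHTS concentration-response curves. H-4-II-E rat hepatoma cells in complete medium, 40 hr exposure at 37 °C, viability by CellTiter-Glo ATP luminescence.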

[10] = Cell Viability - SH-SY5Y (AID 544); also: nearly all actives have a fitted effect of over 55% in size
Summary of the method: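 Quantitative HTS in SH-SY5Y neuroblastoma cells, 40 hr treatment at 37 °C, ATP content by luciferase luminescence; AC50 from Hill fits.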

[11] = Cell Viability - Renal Proximal Tubule (AID 545); conditions: renal proximal tubule cells viability, primary cells of rat origin; at 91.7 µM (top of the series); also: nearly all actives have a fitted effect of over 40% in size
Summary of the method: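 Viability taken as intracellular ATP (CellTiter-Glo luminescence) after 40 hr, 37 °C compound treatment of primary proximal tubule cells from rat kidney, 1000 cells/well; Hill-equation fits of qHTS concentration-response data gave AC50.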

[12] = Cell Viability - Mesenchymal (AID 546); conditions: mesenchymal cells viability, qHTS; activity change, negative = cytotoxicity: at 91.7 µM (top of the series);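 also: cells exposed to compound for 40 hours before reading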
Summary of the method: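 Human renal mesenchymal cells (glomerulus-derived), 1000 cells/well, 5 hr 37 °C pre-incubation; compound 40 hr, 37 °C; CellTiter-Glo, 20 min RT; luminescence; AC50 via Hill equation.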

[13] = Cellular Toxicity (caspase-3) HepG2 (AID 654);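 also: cells exposed to compound for 16 hours before reading; 0% = DMSO alone and 100% = caspase signal from 100 µM tamoxifen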
Summary of the method: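 Concentration-response AC50 values reflect caspase-3/7 induction in HepG2 cells after 16 hours of compound exposure, quantified by luminescence from liberated aminoluciferin and referenced to 100 uM tamoxifen as full stimulation.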

[14] = Cellular Toxicity (caspase-3) Jurkat (AID 655); conditions: Jurkat caspase-3 activation, luminescence, DMSO = 0%, tamoxifen = 100%; at 92.2 µM (top of the series);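 also: cells exposed to compound for 16 h at 37 °C before reading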
Summary of the method: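 Luminescent Caspase-Glo 3/7 read-out (20 min, room temperature) after 16 h compound treatment at 37 C of 5000 Jurkat cells per well. AC50 derived by Hill-equation fitting, scaled between DMSO basal and 100 uM tamoxifen stimulation.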

[15] = Cellular Toxicity (caspase-3) HUV-EC-C (AID 656)
Summary of the method: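 Luminescent Caspase-Glo 3/7 readout after 16 h, 37 °C compound exposure of HUV-EC-C endothelial cells, 1000 per well, complete medium. AC50 derived by Hill fitting, with DMSO as baseline and 100 uM tamoxifen as full activation.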

[16] = Cellular Toxicity (caspase-3) SHSY5Y (AID 657)
Summary of the method: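 Luminescent Caspase-Glo 3/7 read-out, 1 hr room temperature, follows 16 hours of compound treatment of SH-SY5Y cells at 37 °C. Normalization: DMSO basal, 10 uM staurosporine as 100%; AC50 values from Hill-equation concentration-response fits.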

[17] = Cellular Toxicity (caspase-3) BJ (AID 658);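 also: 0% = DMSO basal and 100% = 10 µM staurosporine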
Summary of the method: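 qHTS, BJ fibroblasts, 1000 cells/well; 5 hr preincubation, 16 hr compound, 37 °C; Caspase-Glo 3/7 reagent, 1 hr RT; luminescence. DMSO = 0%, 10 uM staurosporine = 100%. Hill-equation AC50.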

[18] = Cellular Toxicity (caspase-3) MRC-5 (AID 659);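 also: 0% = DMSO basal and 100% = 10 µM staurosporine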
Summary of the method: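 MRC-5 fibroblasts, 1500/well; 16 h cpd, 37 °C; Caspase-Glo 3/7, 1 h RT; lumi read. Norm: DMSO = 0%, 10 uM staurosporine = 100%. Hill-fit AC50 from qHTS conc-response.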

[19] = Cellular Toxicity (caspase-3) Mesangial (AID 660);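 also: combined caspase 3 and 7 activity read by Caspase-Glo luminescence; cells exposed to compound for 16 h before the caspase read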
Summary of the method: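 AC50 values come from Hill-equation fits of caspase 3/7 activation, measured as Caspase-Glo luminescence in human glomerular mesangial cells exposed to compound for 16 h at 37 °C; 100% set by 100 uM tamoxifen.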

[20] = Cellular Toxicity (caspase-3) SK-N-SH (AID 661);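 also: 0% = DMSO basal and 100% = 10 µM staurosporine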
Summary of the method: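 Apoptosis readout in SK-N-SH neuroblastoma: Caspase-Glo 3/7 luminescence following 16 hr treatment in complete culture medium. Normalization used DMSO and 10 uM staurosporine controls.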

[21] = Cellular Toxicity (caspase-3) H-4-II-E (AID 663); conditions: Potency: caspase-3 activation;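 also: cells exposed to compound for 16 hr before readout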
Summary of the method: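 H-4-II-E rat hepatoma, 1500 cells/well, 5 hr settle at 37 °C; compound 16 hr, 37 °C, complete medium; Caspase-Glo 3/7, 20 min RT; luminescence. DMSO = 0%, 100 uM tamoxifen = 100%; Hill-equation AC50.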

[22] = Cellular Toxicity (caspase-3) Hek293 (AID 664);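 also: cells exposed to compound for 16 h at 37 °C before readout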
Summary of the method: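 Apoptosis readout: Caspase-Glo 3/7 signal in human HEK293 cells following 16-hour compound incubation. Responses scaled between DMSO baseline and 100 uM tamoxifen.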

[23] = Cellular Toxicity (caspase-3) N2a (AID 665);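 also: compound exposure lasted 16 h at 37 °C before readout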
Summary of the method: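 Concentration-response qHTS: compound-induced caspase-3/7 luminescence in N2a cells (16 h, 37 °C), relative to DMSO and 10 uM staurosporine controls; AC50 obtained using the standard Hill equation.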

[24] = Cellular Toxicity (caspase-3) NIH 3T3 (AID 666);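 also: caspase signal read after 16 h compound exposure; 0% = DMSO basal and 100% = 100 µM tamoxifen stimulation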
Summary of the method: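 Activity: caspase-3/7 induction, NIH 3T3 cells, 16 hr treatment at 37°C, luminescent Caspase-Glo detection; AC50 via Hill equation.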

[25] = Cellular Toxicity (caspase-3) Renal Proximal Tubule (AID 667);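 also: cells exposed to compound for 16 hours at 37 °C before detection; 0% = DMSO basal and 100% = 10 µM staurosporine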
Summary of the method: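 Caspase 3/7 activation measured by luminescent aminoluciferin release in primary rat proximal tubule cells after 16 hr compound exposure at 37 °C. AC50 from Hill-fitted concentration-response, scaled between DMSO and 10 uM staurosporine.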

[26] = Cell Viability - LYMP2-001 (AID 921);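 also: 0% = DMSO only and full inhibition = tetraoctylammonium bromide control wells; nearly all actives have a fitted effect of over 70% in size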
Summary of the method: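 Cellular ATP loss read by luciferase luminescence after 24 h compound exposure at 37 C in complete medium. LYMP2-001 lymphoblastoid cells, 2500/well; qHTS concentration-response data fitted with Hill equation for AC50.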

[27] = MultiTox-Fluor Cytotoxicity Assay - LYMP1-001 - Live Cells (AID 947);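 also: 0% = DMSO only and full inhibition = tetraoctylammonium bromide control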
[28] = Cell Viability - LYMP1-002 - Assay at 16 hr (AID 948);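 also: 0% = DMSO alone and full effect = 92 µM tetraoctylammonium bromide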
Summary of the method: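 ATP luminescence (CellTiter-Glo) was measured after 16 hr compound exposure at 37 C of 2500 lymphoblastoid LYMP1-002 cells per well. Concentration-response curves were fitted with the Hill equation to give AC50.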

[29] = MultiTox-Fluor Cytotoxicity Assay - LYMP1-002 - Live Cells (AID 955); also: % is scaled to controls: 0 for no effect and ±100 for the full control effect
Summary of the method: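 In this qHTS viability format, lymphoblastoid cells (LYMP1-002, human) received compound for 16 hr at 37 C. Fluorogenic GF-AFC cleavage by viable cells was detected at 405/510 nm after 1 h at room temperature.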

[30] = MultiTox-Fluor Cytotoxicity Assay - LYMP1-003 - Dead Cells (AID 961);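 also: 0% = DMSO and 100% = tetraoctylammonium bromide; nearly all actives have a fitted effect of over 70% in size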
Summary of the method: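 Human lymphoblastoid LYMP1-003 cells (2500/well) were treated with compounds for 16 hr at 37 C in complete medium. Dead-cell protease release was read by bis-AAF-R110 fluorescence (Ex/Em 485/520). AC50 came from Hill fits, normalized to DMSO and 15 uM tetraoctylammonium bromide.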

[31] = MultiTox-Fluor Cytotoxicity Assay - LYMP1-003 - Live Cells (AID 962);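 also: 0% = DMSO only and full loss = 92 µM tetraoctylammonium bromide; cytotoxic hits lower the live-cell protease signal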
Summary of the method: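 Human lymphoblastoid line LYMP1-003 in complete culture medium, treated 16 hr with titrated compounds. Viable cells quantified via cell-permeant GF-AFC substrate fluorescence; AC50 derived by Hill fitting.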

[32] = Cell Viability - LYMP1-003 - Assay at 24 hr (AID 963);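 also: plate controls were DMSO only for no effect and tetraoctylammonium bromide positive control for full effect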
Summary of the method: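 The lymphoblastoid line was treated with titrated compounds for 24 hours, and viable cell number estimated from luciferase-based ATP luminescence.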

[33] = Cell Viability - LYMP1-003 - Assay at 40 hr (AID 964); also: % is scaled to controls: 0 for no effect and ±100 for the full control effect; nearly all actives have a fitted effect of over 60% in size
Summary of the method: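 Acute toxicity is scored as a concentration-dependent loss of intracellular ATP in LYMP1-003 cells (2500/well, complete medium) after 40 hr at 37 C, measured by CellTiter-Glo luminescence; AC50 values derive from standard Hill modelling.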

[34] = Cell Viability - LYMP2-003 (AID 965);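 also: cells exposed to compounds for 24 h before reading; 0% = DMSO only and full effect = 92 µM tetraoctylammonium bromide; nearly all actives have a fitted effect of over 50% in size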
Summary of the method: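 CellTiter-Glo luminescence quantified ATP loss after 24 h compound treatment of LYMP2-003 lymphoblastoid cells at 37 C. Titration series were fitted with the standard Hill equation to give AC50.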

[35] = Cell Viability - LYMP2-004 (AID 966);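 also: plate controls were DMSO only for no effect and tetraoctylammonium bromide control for full effect; nearly all actives have a fitted effect of over 65% in size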
Summary of the method: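 Viable-cell number estimated from ATP luminescence (CellTiter-Glo) in 2500 human lymphoblastoid cells/well after 24 hr at 37 C with compound. AC50 fitted to the standard Hill equation.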

[36] = Cell Viability - LYMP2-005 (AID 967);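 also: plate controls were DMSO only for no effect and 92 µM tetraoctylammonium bromide control for full effect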
Summary of the method: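 LYMP2-005 human lymphoblastoid cells (2500/well) were treated with compounds for 24 h at 37 C. Intracellular ATP was then measured by CellTiter-Glo luminescence after 30 min at room temperature. AC50 values came from Hill-equation fits of qHTS concentration-response data.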

[37] = Cell Viability - LYMP2-009 (AID 968);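 also: 0% = DMSO alone and the full-kill end = tetraoctylammonium bromide at 92 µM; nearly all actives have a fitted effect of over 55% in size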

C[C@H](CCC(=O)O)[C@H]1CC[C@H]2[C@@H]3CC[C@@H]4C[C@H](O)CC[C@]4(C)[C@H]3CC[C@]12C
inactive: Potency [1] > 92 µM | Potency [2] > 92 µM | Potency [3] > 92 µM | Potency [4] > 92 µM | Potency [5] | activity change, negative = cytotoxicity [6] 2.31% | Potency [7] | outcome [8] | Potency [9] | Potency [10] | activity change, negative = cytotoxicity [11] -4.96% | activity change, negative = cytotoxicity [12] 15.4% | outcome [13] | caspase-3 activation [14] -0.354% | outcome [15] | outcome [16] | outcome [17] | outcome [18] | outcome [19] | outcome [20] | Potency [21] | outcome [22] | outcome [23] | outcome [24] | outcome [25] | Potency [26] | Potency [27] | Potency [28] | Potency [29] | Potency [30] | Potency [31] | Potency [32] | Potency [33] | Potency [34] | Potency [35] | Potency [36] | Potency [37]
